The list is not random: actives were taken first. Their share in the collection is about 3.8%.
S2 tox = Viability Counterscreen for Primary qHTS for Inhibitors of ATXN expression; S2 cells (HEK-293 line with an ATXN2-luciferase reporter) viability, CellTiter-Fluor protease fluorescence, 24 h; Potency, µM (top dose mostly 56.7 µM), most hits filed as cytotoxic; 0.49% of 400,000 active; further: nearly all actives have a fitted effect of over 40% in size
TGFb inhibitor = qHTS for Inhibitors of TGF-b; HepG2 CAGA-GFP TGF-b/SMAD3 reporter, GFP fluorescence, 18 h; TGF-beta stimulated, 500 pg/mL final; Potency, µM (doses to about 46.1 µM), actives largely listed as inhibitors; 1.2% of 410,000 active; further: nearly all actives have a fitted effect of over 65% in size
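Using HEPG2 CAGA-GFP reporter cells at 1000 cells/well, we pinned test compounds, stimulated with recombinant TGF-beta (500 pg/mL final) and measured total well GFP after 18 h.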
HepG2 tox = qHTS for Inhibitors of TGF-b: Cytotox Counterscreen; HepG2 CAGA-GFP viability, ATP luminescence, 18 h; Potency, µM (highest dose often 46.1 µM), usual class: cytotoxic; 0.76% of 410,000 active
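HepG2 CAGA-GFP cells (1000/well, DMEM with 1% FBS) received compound, then TGF-beta at 500 pg/mL final, and were incubated 18 hours at 37 degrees C. Viability was read by CellTiter-Glo luminescence. Media-only wells were set as complete cell-killing and DMSO as no toxicity.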
ATXN2 expr inh = Primary qHTS for Inhibitors of ATXN expression; HEK-293 ATXN2-luciferase reporter, luminescence, 24 h; Potency, µM (series often up to 57 µM), actives largely listed as inhibitors; 0.72% of 360,000 active; AID 1745845, 2022; further: nearly all actives have a fitted effect of over 55% in size
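ATXN2-luciferase reporter cells (luciferase flanked by upstream and downstream ATXN2 gene portions) were treated 24 h at 37 °C with compounds at up to 57 uM. SteadyGlo luminescence gave expression; GF-AFC fluorescence gave viability.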
A549 tox = Nrf2 qHTS screen for inhibitors: counterscreen for cytotoxicity; A549 ARE-Fluc cells, CellTiter-Fluor viability, 18-24 h; Potency, µM (series often up to 46 µM), hits mostly inhibitors; 0.16% of 390,000 active; AID 504648, 2011
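A549 ARE-Fluc cells in 5% FBS OPTI-MEM, 5000 cells/well, rested 2 h then exposed to compounds in concentration-response for 18-24 h at 37 °C. Viability by CellTiter-Fluor fluorescence (Ex 405/Em 525) after 30 min; luciferase luminescence (BugLite, 15 min, RT) read afterwards.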
Nrf2 inh = Nrf2 qHTS screen for inhibitors | Potency, µM (titrated, usually from 46 µM), actives largely listed as inhibitors | AID 504444, 2011 | A549 ARE-Fluc reporter, luciferase luminescence, 18-24 h | 2.1% of 360,000 active; further: nearly all actives have a fitted effect of over 60% in size
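Concentration-response testing used A549 ARE_Fluc cells at 5000 cells/well. Following an 18-24 h compound incubation, viability was read by fluorescence (Ex 405/Em 525) and luciferase output by luminescence.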
Large screens that a line does not name were inactive. The call rests on the fitted dose curve; in most records, active means well fitted curve in the direction sought with a large enough effect; inconclusive means small, poorly fitted or top-dose-only effect, or another doubt; inactive means no such curve, though single readings can be large; an effect the other way counts as inactive or inconclusive.

O=C(CCC1N=C2c3ccccc3N=C(SCc3ccccc3Cl)N2C1=O)NCc1ccco1 (centres undefined)	A549 tox inconclusive, Nrf2 inh 18µM
FC(F)(F)c1cc(CCN2CCNC[C@@H]2c2ccccc2)cc(C(F)(F)F)c1	S2 tox 35µM, TGFb inhibitor inconclusive, ATXN2 expr inh inconclusive
Cc1cc2c(s1)c1cnn(Cc3ccccc3Cl)c(=O)c1n2C	none (no result: S2 tox, TGFb inhibitor, HepG2 tox, ATXN2 expr inh)
COc1ccc(CNC(=O)CSc2ncc3c(n2)-c2ccc(Cl)cc2N(Cc2ccc(F)cc2)S3(=O)=O)cc1OC	Nrf2 inh inconclusive
COc1ccc(Cn2c(O)c(C=Nc3ccccc3C(=O)O)c3ccccc3c2=O)cc1	S2 tox inconclusive, A549 tox inconclusive, Nrf2 inh inconclusive
COc1ccccc1/C=N/NC(=O)C(=O)Nc1ccccc1OC(F)(F)C(F)F	none
Cc1cccc(CCN=c2c([N+](=O)[O-])nn(-c3ccccc3)n2O)c1	ATXN2 expr inh inconclusive, Nrf2 inh inconclusive
Cc1ccc(-n2c(C)cc(C(=O)COc3cccnc3[N+](=O)[O-])c2C)cc1	TGFb inhibitor inconclusive, Nrf2 inh 3.3µM (no result: S2 tox)
CC(C)(C)c1cnnn1-c1ccc(/C=N/Nc2ccc([N+](=O)[O-])cc2)cc1	A549 tox 16µM, Nrf2 inh inconclusive
CN1CCN(C(=O)c2ccc(CSc3ccc(Cl)cc3)cc2)CC1	S2 tox inconclusive, Nrf2 inh inconclusive
CCCN(CCC)CCCNC(=O)c1cc2c(=O)n(CC)c3ccccc3c2s1	none (no result: S2 tox)
O=C(Nc1ccc(S(=O)(=O)N2CCCCC2c2cccnc2)cc1)c1ccccc1F (centres undefined)	S2 tox inconclusive (no result: ATXN2 expr inh)
COc1ccccc1C(=O)Nc1ccc(S(=O)(=O)N2CCCCC2c2cccnc2)cc1 (centres undefined)	S2 tox inconclusive, ATXN2 expr inh inconclusive, Nrf2 inh 16µM
CN(c1ccccc1)S(=O)(=O)c1cc(C(=O)NCc2ccco2)ccc1Cl	S2 tox inconclusive (no result: ATXN2 expr inh, A549 tox, Nrf2 inh)
Cc1noc(C)c1CSCC(=O)N1CCN(c2ccc(F)cc2)CC1	Nrf2 inh inconclusive
COc1cc(NC(=O)CSc2cc(C)c3cc(C)cc(C)c3n2)c(C(=O)O)cc1OC	none
Cc1ccc(NC(=O)c2ccc(F)cc2)cc1S(=O)(=O)N1CCCCCC1	S2 tox inconclusive, TGFb inhibitor inconclusive, ATXN2 expr inh inconclusive, Nrf2 inh inconclusive
Nc1ccccc1C=C1Cc2ccccc2C1=O	Nrf2 inh inconclusive
CC(C)c1ccc(CNCCSc2nnnn2C)cc1	Nrf2 inh inconclusive
CCOC(=O)c1cccc(NS(=O)(=O)c2cc(-c3cnc(C4CC4)o3)ccc2C)c1	S2 tox inconclusive, TGFb inhibitor 17.8µM (no result: Nrf2 inh)
CC(C)(CNC(=O)c1cccc(S(=O)(=O)Nc2ccc(Br)cc2)c1)N1CCOCC1	Nrf2 inh inconclusive
CCNC(=S)N1CCN(C(c2ccccc2)c2ccccc2)CC1	Nrf2 inh 26µM
COc1ccc(C2=Nn3c(nnc3-c3ccccc3Cl)SC2)cc1OCC1CC1	S2 tox inconclusive, TGFb inhibitor 10µM, ATXN2 expr inh inconclusive, A549 tox inconclusive, Nrf2 inh 21µM
COc1ccc(CCNCC(O)Cn2c3ccccc3c3ccccc32)cc1OC (centres undefined)	S2 tox inconclusive, TGFb inhibitor inconclusive, HepG2 tox 11µM, ATXN2 expr inh inconclusive, Nrf2 inh inconclusive
CCn1c(N2CCN(C(=S)NC)CC2)nc2ccccc21	none
CCCCCc1cc(=O)oc2c(C(CCN3CCCC(C)C3)c3ccc(N(C)C)cc3)c(OC)cc(OC)c12 (centres undefined)	TGFb inhibitor inconclusive, ATXN2 expr inh inconclusive, A549 tox inconclusive (no result: S2 tox)
OC1(c2ccc(Cl)c(Cl)c2)C[n+]2ccccc2N1Cc1ccccc1 (centres undefined)	TGFb inhibitor inconclusive, ATXN2 expr inh 35µM, Nrf2 inh inconclusive (no result: S2 tox)
COc1ccc(O)c(/C=N/NC(=O)c2ccc(N3CCCC3=O)cc2)c1	ATXN2 expr inh 25.1µM
O=C(NCc1cccs1)C(=O)NCC(c1ccco1)N1CCN(c2ccccc2F)CC1 (centres undefined)	Nrf2 inh 20.6µM
COc1ccc2nc(NC(=O)c3nc(S(=O)(=O)Cc4ccccc4)ncc3Cl)sc2c1	TGFb inhibitor 7.9µM, HepG2 tox 10µM, A549 tox inconclusive (no result: S2 tox, ATXN2 expr inh)

Source: PubChem BioAssay
